Potency and max response data for eight compounds are collected here from PubChem BioAssay (Tox21).

Several values for one entry are separate records, joined by “and”; a condition that tells them apart may be missing. Equal values may be shown once. A number with no mark means an inactive call. Inconclusive results are not listed. Activity calls are given as the source filed them. Calls come from the whole dose curve; as a rule, active = well fitted curve in the direction sought with a large enough effect in the repeat runs; inconclusive = weak or mixed curves; inactive = no such curve, though single readings can be large; an effect the other way counts as inactive or inconclusive.

A short description of experiment [1]: qHTS RealTime-Glo MT Cell Viability Assay in HepG2 cells - 40 hour (AID 1224870). Note: nearly all actives have a fitted effect of over 50% in size. Note: potency is the fitted concentration of half-maximal effect. A digest of the protocol: (§1)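 Real-time viability: cells seeded at 600 per well together with NanoLuc and cell-permeant prosubstrate, compounds added after 5 h incubation. Luminescence tracked at 0, 8, 16, 24, 32 and 40 h of exposure.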
(qHTS replaces the single test concentration by a dilution series.)

The nature of experiment [2]: A CellTox Green Cytotoxicity Assay to monitor cytotoxicity in HEK293 cells - 40 hour (AID 1224871). Note: nearly all actives have a fitted effect of over 45% in size. Note: potency is the fitted concentration of half-maximal effect. A digest of the protocol: (§2)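 Tox21 screen in HEK293: membrane-impermeant cyanine dye fluoresces on binding dead-cell DNA; compound pinned 5 h post-seeding, plates held at 37 C, signal read repeatedly through 40 h.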
Experiment [3] is described as follows: qHTS RealTime-Glo MT Cell Viability Assay in HEK293 cells - 16 hour (AID 1224872). Note: nearly all actives have a fitted effect of over 50% in size. Note: potency is the fitted concentration of half-maximal effect. The procedure, abridged:
(§3)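 Quantitative high-throughput screen of the Tox21 10K library in HEK293: cells and RealTime-Glo reagents plated together, compound added at 5 h, luminescence monitored through 40 h at 37 C.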

A short description of experiment [4]: qHTS RealTime-Glo MT Cell Viability Assay in HepG2 cells - 8 hour (AID 1224873). Note: nearly all actives have a fitted effect of over 55% in size. Note: potency is the fitted concentration of half-maximal effect. A digest of the protocol: as §1
Experiment [5] can be described thus: A CellTox Green Cytotoxicity Assay to monitor cytotoxicity in HEK293 cells - 24 hour (AID 1224875). Note: nearly all actives have a fitted effect of over 45% in size. Note: potency is the fitted concentration of half-maximal effect. A digest of the protocol:
as §2

Experiment [6] is described as follows: A CellTox Green Cytotoxicity Assay to monitor cytotoxicity in HepG2 cells - 16 hour (AID 1224876). Note: nearly all actives have a fitted effect of over 45% in size. Note: potency is the fitted concentration of half-maximal effect. The procedure, abridged:
(§4)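 Measurements at 0, 8, 16, 24, 32 and 40 h of treatment captured CellTox Green fluorescence in HepG2 cells that had been co-plated with reagent and preincubated 5 h at 37 C/5% CO2.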

Experiment [7] is described as follows: qHTS RealTime-Glo MT Cell Viability Assay in HepG2 cells - 32 hour (AID 1224877). Note: nearly all actives have a fitted effect of over 55% in size. Note: potency is the fitted concentration of half-maximal effect. The procedure, abridged: (§5)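 Compound treatment began 5 h after plating HepG2 cells (600/well) with NanoLuc luciferase and prosubstrate. Plates stayed at 37 C for 40 h; luminescence was captured at six time points, 0 h through 40 h.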
Experiment [8] in a line: A CellTox Green Cytotoxicity Assay to monitor cytotoxicity in HepG2 cells - 24 hour (AID 1224878). Note: nearly all actives have a fitted effect of over 45% in size. Note: potency is the fitted concentration of half-maximal effect. The procedure, abridged: as §4
Experiment [9] is described as follows: A CellTox Green Cytotoxicity Assay to monitor cytotoxicity in HepG2 cells - 40 hour (AID 1224879). Note: nearly all actives have a fitted effect of over 40% in size. Note: potency is the fitted concentration of half-maximal effect. A digest of the protocol:
as §4

Experiment [10] can be described thus: qHTS RealTime-Glo MT Cell Viability Assay in HEK293 cells - 0 hour (AID 1224880). A digest of the protocol:
(§6)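 HEK293 + NanoLuc + prosubstrate, 600 cells/well; 5 h, 37 C/5% CO2; compound 23 nL in DMSO by pintool; 37 C; luminescence read at 0, 8, 16, 24, 32 and 40 h time points.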

Experiment [11] in a line: A CellTox Green Cytotoxicity Assay to monitor cytotoxicity in HEK293 cells - 32 hour (AID 1224881). Note: nearly all actives have a fitted effect of over 40% in size. Note: potency is the fitted concentration of half-maximal effect. The procedure, abridged: as §2
Experiment [12] can be described thus: A CellTox Green Cytotoxicity Assay to monitor cytotoxicity in HepG2 cells - 0 hour (AID 1224882). Note: nearly all actives have a fitted effect of over 35% in size. A digest of the protocol:
as §4

Experiment [13] in a line: qHTS RealTime-Glo MT Cell Viability Assay in HepG2 cells - 16 hour (AID 1224885). Note: nearly all actives have a fitted effect of over 50% in size. Note: potency is the fitted concentration of half-maximal effect. A digest of the protocol:
as §5

Experiment [14] is described as follows: qHTS RealTime-Glo MT Cell Viability Assay in HEK293 cells - 8 hour (AID 1224887). Note: nearly all actives have a fitted effect of over 50% in size. Note: potency is the fitted concentration of half-maximal effect. A digest of the protocol:
as §6

A short description of experiment [15]: A CellTox Green Cytotoxicity Assay to monitor cytotoxicity in HEK293 cells - 16 hour (AID 1224888). Note: nearly all actives have a fitted effect of over 35% in size. Note: potency is the fitted concentration of half-maximal effect. A digest of the protocol: as §2
A short description of experiment [16]: qHTS RealTime-Glo MT Cell Viability Assay in HepG2 cells - 0 hour (AID 1224889). Note: nearly all actives have a fitted effect of over 50% in size. A digest of the protocol: as §5
A short description of experiment [17]: qHTS RealTime-Glo MT Cell Viability Assay in HEK293 cells - 40 hour (AID 1224874). Note: nearly all actives have a fitted effect of over 50% in size. Note: potency is the fitted concentration of half-maximal effect. Conditions: RealTime-Glo luminescence; max response: stronger effect = lower value. A digest of the protocol:
as §6

Experiment [18] is described as follows: A CellTox Green Cytotoxicity Assay to monitor cytotoxicity in HepG2 cells - 32 hour (AID 1224883). Note: nearly all actives have a fitted effect of over 50% in size. Note: potency is the fitted concentration of half-maximal effect. A digest of the protocol: as §4
The nature of experiment [19]: A CellTox Green Cytotoxicity Assay to monitor cytotoxicity in HEK293 cells - 8 hour (AID 1224884). Note: nearly all actives have a fitted effect of over 35% in size. Note: potency is the fitted concentration of half-maximal effect. A digest of the protocol:
as §2

A short description of experiment [20]: qHTS RealTime-Glo MT Cell Viability Assay in HEK293 cells - 24 hour (AID 1224886). Note: nearly all actives have a fitted effect of over 50% in size. Note: potency is the fitted concentration of half-maximal effect. A digest of the protocol: as §3
% is set by controls: 0 for no effect and ±100 for the full control effect.

Consider `Cc1ccccc1C(=O)Nc1cccc(OC(C)C)c1`, for which the Potency result in [1], in experiment [2], in [3], in experiment [4], in experiment [5] and in [6] was “inactive” throughout. Also, the Potency entry in experiment [7], in [8], in experiment [9], in [10], in [11] and in experiment [12] was “inactive” in each case. In addition, the Potency entry in experiment [13], in [14], in experiment [15] and in [16] was “inactive” each time.
As for `O=C(Nc1ccccc1)Nc1cnns1`, the Potency entry in experiment [1], in experiment [2], in experiment [4], in [5], in experiment [6] and in experiment [8] was “inactive” in each case. For the same compound, the Potency entry in experiment [9], in experiment [10], in experiment [11], in experiment [12], in experiment [18] and in experiment [19] was “inactive” each time. The Potency entry in experiment [15] and in experiment [16] was “inactive” each time. For the same compound, the Potency is 27.5 µM (active) in experiment [17] and 24.5 µM (active) in experiment [20].
Take `COCCOCCO`: the Potency result in [1], in experiment [2], in experiment [3], in experiment [4], in [5] and in experiment [6] was “inactive” in each case. Besides, the Potency entry in [7], in experiment [8], in experiment [9], in experiment [10], in experiment [11] and in [12] was “inactive” each time. The Potency result in [18], in [19], in [13], in [20], in experiment [14] and in experiment [15] was “inactive” in each case. Also, the Potency result in experiment [16] is “inactive”.
As for `CCC(C)(NC(=O)c1cc(Cl)c(C)c(Cl)c1)C(=O)CCl` (stereo not drawn), the Potency in [1] was 49.3 µM (active); in experiment [2], 43.9 µM (active); in experiment [3], 27.7 µM (active); in experiment [17] it was 13.9 µM (active); in experiment [7], 49.3 µM (active); in experiment [9], 49.3 µM (active). Moreover, the Potency in experiment [11] was 43.9 µM (active); in experiment [18], 49.3 µM (active); in experiment [20] it was 24.7 µM (active); in experiment [14] it was 27.7 µM (active). Moreover, the Potency entry in experiment [10], in experiment [12], in [19] and in [15] was “inactive” in each case.
On to `CC(c1ccc(O)cc1)(c1ccc(O)cc1)c1ccc(O)cc1`, for which the Potency entry in experiment [1], in experiment [2], in experiment [4], in experiment [5], in experiment [6] and in experiment [7] was “inactive” throughout. Further, the Potency entry in [8], in [11], in experiment [12], in [18], in experiment [19] and in experiment [15] was “inactive” in each case.
Consider `O=C(O)C1(c2ccc3c(c2)OC[C@H](Cc2ccc(-c4ccccc4)cc2)[C@H]3O)CCCC1`, for which the Potency result in experiment [1], in experiment [4], in experiment [7], in experiment [10], in [12] and in experiment [13] was “inactive” in each case. Besides, the Potency entry in experiment [16] was “inactive”. Further, the Potency in [2] was 34.7 µM (active); in [5] it was 38.9 µM (active); in [9], 49 µM (active); in experiment [11] it was 34.7 µM (active); in experiment [18], 43.6 µM (active).
With `Brc1ccc(Oc2ccccc2)cc1`, the Potency entry in experiment [1], in experiment [3], in experiment [4], in experiment [6], in experiment [8] and in [9] was “inactive” each time. Also, the Potency result in [10], in [12], in experiment [18], in experiment [13], in experiment [20] and in experiment [14] was “inactive” in each case. Also, the Potency result in experiment [15] and in [16] was “inactive” in each case. The Potency in [2] is 44.7 µM (active) and 21.9 µM (active); in experiment [11], 50.2 µM (active) and 21.9 µM (active). Moreover, the max response in experiment [17] is 1.37% and 1.64%.
With `IC(I)=C(I)I`, the Potency in [1] was 0.347 µM (active); in [2] it was 54.9 µM (active); in [3] it was 9.77 µM (active); in experiment [4], 1.55 µM (active); in experiment [17], 6.16 µM (active); in experiment [6], 24.5 µM (active). Besides, the Potency in experiment [7] was 0.436 µM (active); in [8], 19.5 µM (active); in experiment [9], 12.3 µM (active); in experiment [11], 54.9 µM (active); in experiment [18] it was 13.8 µM (active); in [19], 54.9 µM (active). Also, the Potency in [13] was 0.776 µM (active); in experiment [20] it was 6.92 µM (active); in experiment [14], 17.4 µM (active); in experiment [15], 54.9 µM (active). Moreover, the Potency entry in experiment [12] is “inactive”.
